The source made the active and inactive calls. Rule for the calls: active = hit-call score of the fitted dose curve at least 0.9, where 1 is the maximum; inactive = score below 0.9.
Key:
[1] = read-out: Interleukin 17F (IL17F), IL17F (gene 112744); experiment: BSK_BT_xIL17F: BioMAP Diversity Plus: BT Assay for Interleukin 17F (IL17F) Biomarker Activity (AID 2284243); details: primary human B cells with PBMC
In short: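 B cell/PBMC co-culture (human primary), 24 h compound exposure; sIL-17F by Luminex xMAP; gain-of-signal fit vs DMSO baseline.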

[2] = read-out: Actin alpha 1 (ACTA1), ACTA1 (gene 58); experiment: BSK_MyoF_ACTA1: BioMAP Diversity Plus: MyoF Assay for Actin alpha 1 (ACTA1) Biomarker Activity (AID 2284244); details: primary human lung fibroblasts
In short: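 alpha-SMA levels read by ELISA against DMSO baseline, 24 h post-dose, in primary human lung fibroblasts. Parallel cultures stained with 0.1% SRB after 10% TCA fixation (560 nm) to flag overt cytotoxicity.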

[3] = read-out: Interleukin 2 (IL2), IL2 (gene 3558); experiment: BSK_BT_xIL2: BioMAP Diversity Plus: BT Assay for Interleukin 2 (IL2) Biomarker Activity (AID 2284245); details: primary human B cells with PBMC
In short: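 Secreted IL-2 was read by Luminex xMAP from B cells co-cultured with PBMC (human primary) 24 h post-dosing; activity was analysed as gain of signal relative to DMSO vehicle.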

[4] = read-out: Basic fibroblast growth factor (bFGF), FGF2 (gene 2247); experiment: BSK_MyoF_bFGF: BioMAP Diversity Plus: MyoF Assay for Basic fibroblast growth factor (bFGF) Biomarker Activity (AID 2284246); details: primary human lung fibroblasts
In short: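 bFGF was measured by ELISA in primary human lung fibroblasts 24 h after chemical addition. Signal was analysed as positive-direction change relative to DMSO baseline.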

[5] = read-out: Collagen IV, COL4A1 (gene 1282); experiment: BSK_MyoF_CollagenIV: BioMAP Diversity Plus: MyoF Assay for Collagen IV Biomarker Activity (AID 2284247); details: primary human lung fibroblasts
In short: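 Collagen IV quantified by ELISA in human lung fibroblast cultures 24 h after chemical treatment, with DMSO as baseline. Parallel SRB staining (0.1% SRB after TCA fixation, 560 nm) flags overt cytotoxicity.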

Structure (SMILES): c1ccc(-c2cccc(-c3ccccc3)c2)cc1
- AC50 [1]: 22.6 µM (active)
- AC50 [2]: 20 µM (active)
- outcome [3]: inactive
- outcome [4]: inactive
- outcome [5]: inactive

Structure (SMILES): CCOC(=O)C(SP(=S)(OC)OC)c1ccccc1 (stereo not given)
- outcome [1]: inactive
- AC50 [2]: 20 µM (active)
- outcome [3]: inactive
- outcome [4]: inactive
- outcome [5]: inactive

Structure (SMILES): O=[N+]([O-])c1ccc(Nc2ccccc2)cc1
- outcome [1]: inactive
- outcome [2]: inactive
- outcome [3]: inactive
- outcome [4]: inactive
- outcome [5]: inactive

Structure (SMILES): CCOP(=O)(OCC)OC(=CCl)c1ccc(Cl)cc1Cl
- outcome [1]: inactive
- AC50 [2]: 30.5 µM (active)
- AC50 [3]: 20 µM (active)
- outcome [4]: inactive
- outcome [5]: inactive

Structure (SMILES): CC(C)N(C(=O)CCl)c1ccccc1
- AC50 [1]: 8.76 µM (active)
- AC50 [2]: 2.84 µM (active)
- AC50 [3]: 11.8 µM (active)
- AC50 [4]: 4 µM (active)
- AC50 [5]: 4.16 µM (active)

Structure (SMILES): CCOP(=S)(OCC)SCS(=O)(=O)C(C)(C)C
- outcome [1]: inactive
- outcome [2]: inactive
- outcome [3]: inactive
- outcome [4]: inactive
- outcome [5]: inactive

Structure (SMILES): Cc1cccc(OP(=O)(Oc2cccc(C)c2)Oc2cccc(C)c2)c1
- outcome [1]: inactive
- outcome [2]: inactive
- outcome [3]: inactive
- outcome [4]: inactive
- AC50 [5]: 0.0382 µM (active)

Structure (SMILES): CCOC(=O)CC(=O)CCl
- AC50 [1]: 12.4 µM (active)
- outcome [2]: inactive
- AC50 [3]: 20 µM (active)
- outcome [4]: inactive
- outcome [5]: inactive

Structure (SMILES): Cc1c([N+](=O)[O-])c(C)c([N+](=O)[O-])c(C(C)(C)C)c1[N+](=O)[O-]
- AC50 [1]: 28.1 µM (active)
- AC50 [2]: 33 µM (active)
- outcome [3]: inactive
- outcome [4]: inactive
- outcome [5]: inactive

Structure (SMILES): O=C(O)COc1cc(Cl)c(Cl)cc1Cl
- outcome [1]: inactive
- outcome [2]: inactive
- outcome [3]: inactive
- outcome [4]: inactive
- outcome [5]: inactive

Structure (SMILES): Oc1ccc(Cc2ccc(O)cc2)cc1
- outcome [1]: inactive
- outcome [2]: inactive
- outcome [3]: inactive
- outcome [4]: inactive
- outcome [5]: inactive

— PubChem BioAssay (EPA / NIEHS)
